Some compounds were tested as several samples or in several runs, with calls that do not always agree. Calls of active or inactive are those of the source. The calls were made as follows: active = hit-call score of the fitted dose curve at least 0.9, where 1 is the maximum; inactive = score below 0.9.

The nature of test [1]: BSK_3C_SRB: Viability Assessment in the BioMAP Diversity Plus: 3C Assay (AID 2283023).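 Also: fitted both ways against DMSO so a hit may be signal rise or drop.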 The settings on record: primary human endothelial cells (HUVEC). A digest of the protocol:
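Absorbance at 560 nm of sulforhodamine B-stained (0.1%) total protein served as a cytotoxicity readout in human umbilical vein endothelial cells, 24 h after chemical treatment. Signal was fitted bidirectionally relative to DMSO.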

Read-out in test [2]: Matrix Metallopeptidase 1 (MMP1), MMP1 (gene 4312)
Briefly: BSK_BE3C_MMP1: BioMAP Diversity Plus: BE3C Assay for Matrix Metallopeptidase 1 (MMP1) Biomarker Activity (AID 2283024). The note with it: primary human bronchial epithelial cells; actives raise or lower the signal. Summed up:
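ELISA measurement of MMP-1 after 24 h compound exposure of primary human bronchial epithelial cells. Changes in either direction fitted relative to DMSO; parallel SRB staining checked overt cytotoxicity.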

A short description of test [3]: BSK_3C_Vis: BioMAP Diversity Plus: 3C Assay for Morphology Visualization (AID 2283025).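 Also: fitted both ways so gain or loss versus DMSO counts.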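 As to AC50: light microscopy image of cell morphology used as background control.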 The note with it: primary human endothelial cells (HUVEC). A digest of the protocol:
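Light-microscopy visualization of HUVEC cultures at 24 h post-treatment, with DMSO as baseline for bidirectional fitting.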

Read-out in test [4]: Pselectin, SELP (gene 6403)
As to the kind of experiment: BSK_4H_Pselectin: BioMAP Diversity Plus: 4H Assay for Pselectin Biomarker Activity (AID 2283026). The settings on record: primary human endothelial cells (HUVEC); actives raise or lower the signal. A digest of the protocol:
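ELISA of surface P-selectin on HUVEC, 24 h after dosing, with parallel SRB staining (0.1% after 10% TCA fixation, 560 nm) for overt cytotoxicity. Activity fitted in both directions relative to DMSO.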

The nature of test [5]: BSK_4H_SRB: Viability Assessment in the BioMAP Diversity Plus: 4H Assay (AID 2283027).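 Also: cells exposed to compound for 24 h before staining.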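 As to AC50: curves fitted both ways versus DMSO so AC50 may be loss or gain.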 The note with it: primary human endothelial cells (HUVEC). A digest of the protocol: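 Cytotoxicity read-out in primary human endothelial cells: after 24 h compound exposure, cells were TCA-fixed (10%), stained with 0.1% SRB and absorbance taken at 560 nm. Values fitted in both directions relative to DMSO.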

A short description of test [6]: BSK_BE3C_SRB: Viability Assessment in the BioMAP Diversity Plus: BE3C Assay (AID 2283028).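 As to AC50: fitted both ways so AC50 may mark signal gain or loss versus DMSO.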 The note with it: primary human bronchial epithelial cells. A digest of the protocol: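 Cells (human bronchial epithelial, primary) are treated with chemicals, and after 24 h the parallel cultures are fixed in 10% TCA. These are then stained with 0.1% SRB and read at 560 nm. Gain or loss of signal is fitted relative to DMSO.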

Read-out in test [7]: Thrombomodulin, THBD (gene 7056)
Briefly: BSK_3C_Thrombomodulin: BioMAP Diversity Plus: 3C Assay for Thrombomodulin Biomarker Activity (AID 2283029). The settings on record: primary human endothelial cells (HUVEC); actives raise or lower the signal. A digest of the protocol: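 ELISA measurement of thrombomodulin on HUVEC surface 24 h after chemical dosing; activity fitted in both directions relative to DMSO vehicle.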

Read-out in test [8]: Vascular endothelial growth factor receptor 2 (Homo sapiens) (UniProt P35968)
Briefly: BSK_4H_VEGFRII: BioMAP Diversity Plus: 4H Assay for Vascular endothelial growth factor receptor 2 (VEGFR2) Biomarker Activity (AID 2283031).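 As to AC50: cell-surface VEGFR2 protein level quantified by ELISA.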 The settings on record: primary human endothelial cells (HUVEC); actives raise or lower the signal. A digest of the protocol:
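ELISA read-out of VEGFRII in primary human umbilical vein endothelium, taken 24 h after chemical treatment. Responses are expressed relative to DMSO, with bidirectional fitting.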

Read-out in test [9]: Human Leukocyte Antigen - DR isotype (HLADR), HLA-DRA (gene 3122)
As to the kind of experiment: BSK_BE3C_HLADR: BioMAP Diversity Plus: BE3C Assay for Human Leukocyte Antigen - DR isotype (HLADR) Biomarker Activity (AID 2283032). The settings on record: primary human bronchial epithelial cells; actives raise or lower the signal. A digest of the protocol:
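Cell-surface HLA-DR ELISA readout at 24 h after dosing in the BE3C primary human lung bronchial epithelial system; gain or loss of signal against DMSO, with parallel sulforhodamine B staining of total protein for overt cytotoxicity.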

Read-out in test [10]: Urokinase-type plasminogen activator receptor (uPAR), PLAUR (gene 5329)
Briefly: BSK_4H_uPAR: BioMAP Diversity Plus: 4H Assay for Urokinase-type plasminogen activator receptor (uPAR) Biomarker Activity (AID 2283030). The settings on record: primary human endothelial cells (HUVEC); actives raise or lower the signal. Summed up:
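Cell-surface uPAR ELISA signal, measured 24 h after dosing human umbilical vein endothelial cells, was analyzed with bidirectional fitting relative to DMSO. Parallel SRB staining of total protein tracked overt cytotoxicity.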

Consider `O=C(O)c1cccc(C[C@@H]2COc3ccc(OCc4nc5cc(F)ccc5s4)cc3[C@@H]2O)c1`, for which the result in test [1], in [2], in test [3], in test [4], in test [5] and in test [6] was inactive. The result in [7], in test [8] and in [9] was inactive.
Take `CCCc1ccccc1`: the result in test [1], in test [2], in test [3], in [4], in test [5] and in test [6] was inactive. Further, the outcome in test [7], in [8] and in test [9] was inactive.
On to `COS(C)(=O)=O`, for which the outcome in test [1], in test [2], in [3], in test [4], in test [5] and in [6] was inactive. For the same compound, the outcome in [7], in test [10], in [8] and in test [9] was inactive.
Consider `O=c1[nH]cnc2c1ncn2[C@H]1CC[C@@H](CO)O1`, for which the outcome in test [1], in test [2], in [3], in test [4], in test [5] and in test [6] was inactive. For the same compound, the result in test [7], in test [10], in test [8] and in test [9] was inactive.
With `CCCCCCCC1CCC(=O)O1` (stereo not given), the result in test [1], in [2], in test [3], in [4], in test [5] and in [6] was inactive. Moreover, the outcome in [7], in test [10], in test [8] and in test [9] was inactive.
Consider `CCCCC(CC)C(=O)OCCOCCOCCOC(=O)C(CC)CCCC` (stereo not given), for which the result in [1], in test [2], in [3], in [4], in [5] and in [6] was inactive. For the same compound, the result in test [7], in test [8] and in test [9] was inactive.
As for `c1ccc(C(O[C@@H]2CCCN(CCc3ccc4c(c3)OCO4)C2)c2ccccc2)cc1`, the AC50 in test [1] is 25.2 µM (active); in test [2], 26.8 µM (active); in test [3], 9.8 µM (active); in test [5], 25.4 µM (active); in [10], 15.5 µM (active); in test [9], 20 µM (active). In addition, the result in [4], in [6], in [7] and in [8] was inactive.
For `OCCNCCO`, the result in test [1], in [2], in [3], in test [4], in test [5] and in [6] was inactive. Further, the outcome in test [7], in test [10], in [8] and in [9] was inactive.
Regarding `OCc1c[nH]c2ccccc12`, the AC50 in test [1] is 11.5 µM (active); in test [2], 0.297 µM (active); in test [3] it was 37.5 µM (active); in [9] it was 3.97 µM (active). Further, the result in test [4], in test [5], in [6], in [7] and in test [8] was inactive.
On to `OCC(CO)(CO)CO`, for which the result in [1], in [2], in [3], in [4], in test [5] and in test [6] was inactive. In addition, the outcome in test [7], in test [8] and in test [9] was inactive.
Turning to `CC(=O)c1ccccc1`, the result in test [1], in test [2], in [3], in test [4], in test [5] and in [6] was inactive. For the same compound, the result in test [7], in [10], in [8] and in test [9] was inactive.
On to `O=C(O)c1cccc(C(=O)O)c1`, for which the result in [1], in test [2], in test [3], in [4], in test [5] and in test [6] was inactive. Moreover, the result in test [7], in [8] and in test [9] was inactive.
`CC(C)C(=O)Nc1ccc([N+](=O)[O-])c(C(F)(F)F)c1`: the result in [1], in [2], in [3], in test [4], in test [5] and in test [6] was inactive. In addition, the outcome in test [7], in test [8] and in test [9] was inactive.
Take `S=P(N1CC1)(N1CC1)N1CC1`: the outcome in [1], in test [2], in test [3], in test [4], in [5] and in [6] was inactive. In addition, the outcome in [7], in [8] and in test [9] was inactive.
For `OC[C@H]1O[C@@H]2O[C@H]3[C@H](O)[C@@H](O)[C@@H](O[C@H]4[C@H](O)[C@@H](O)[C@@H](O[C@H]5[C@H](O)[C@@H](O)[C@@H](O[C@H]6[C@H](O)[C@@H](O)[C@@H](O[C@H]7[C@H](O)[C@@H](O)[C@@H](O[C@H]1[C@H](O)[C@H]2O)O[C@@H]7CO)O[C@@H]6CO)O[C@@H]5CO)O[C@@H]4CO)O[C@@H]3CO`, the result in test [1], in [2], in test [3], in [4], in [5] and in test [6] was inactive. The result in [7], in test [8] and in [9] was inactive.
Regarding `CCCCCOC(C)=O`, the result in [1], in test [2], in test [3], in test [4], in test [5] and in test [6] was inactive. Moreover, the outcome in [7], in [8] and in test [9] was inactive.
Regarding `Cc1cccc(O)c1C`, the result in test [1], in test [2], in test [3], in [4], in test [5] and in test [6] was inactive. For the same compound, the outcome in [7], in [8] and in [9] was inactive.
Take `FC(F)C(F)(F)COCC1CO1` (stereo not given): the result in [1], in [2], in test [4], in [5], in test [6] and in [7] was inactive. Further, the result in test [10], in [8] and in test [9] was inactive. For the same compound, the AC50 in test [9] was 45.8 µM (active).
Consider `CC(C)CCCCCCOC(=O)C1CCCCC1C(=O)OCCCCCCC(C)C` (stereo not given), for which the result in [1], in test [2], in test [3], in test [4], in [5] and in [6] was inactive. Besides, the result in test [7], in test [8] and in test [9] was inactive.
As for `CCCCN1C(=O)[C@@H]([C@H](O)C2CCCCC2)NC(=O)C12CCN(Cc1ccc(Oc3ccc(C(=O)O)cc3)cc1)CC2`, the AC50 in [1] was 27.3 µM (active); in [3], 39 µM (active); in [5] it was 23.6 µM (active). In addition, the result in test [2], in test [4], in test [6], in [7], in [8] and in [9] was inactive.
With `CCN(CC)C(=S)SSC(=S)N(CC)CC`, the AC50 was 27.8 µM (active) in test [1]; 25.5 µM (active) in [2]; 39.8 µM (active) in [3]; 20 µM (active) in test [4]; 31.7 µM (active) in [5]; 34.6 µM (active) in [6]. Further, the AC50 in test [8] was 26.8 µM (active); in test [9], 8.96 µM (active).

Broadly, the AC50 is the concentration at which the activity in the assay is half-maximal.
